Consider nine compounds from PubChem BioAssay (EPA / NIEHS).

Where “and” joins values, the source holds several entries; their conditions need not be identical. Identical values can stand only once. Inconclusive results are not listed. Some compounds were tested as several samples or in several runs, with calls that do not always agree. Calls of active or inactive are those of the source. Rule for the calls: active = hit-call score of the fitted dose curve at least 0.9, where 1 is the maximum; inconclusive = response in the unintended direction; inactive = score below 0.9.

As usually defined, the AC50 is the midpoint of the concentration-response curve, whichever way the signal moves.

In assay [1] the target is AR (gene 367) (UniProt P10275). The assay can be described thus: ACEA_AR_antagonist_80hr: ACEA Biosciences xCELLigence Real-Time Cell Analysis on Androgen Receptor Antagonism for Proliferation (AID 2283787).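 Note: 22Rv1 human prostate cancer cells with growth followed by electrical impedance; hits lower the impedance growth signal relative to DMSO.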 A digest of the protocol:
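Impedance readout (RT-CES), 80 h post-dose; loss-of-signal vs DMSO baseline. 22Rv1 cells in assay medium. Compounds: 8-pt 1:4 series, max 100 uM final, up to 0.5% DMSO; n = 2.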

Assay [2] concerns the target Estrogen receptor beta (Homo sapiens) (UniProt Q92731). Nature of the assay: ATG_hERb_XSP1: Attagene TRANS-FACTORIAL Multi-Species (XSP1) HepG2 Assay for human Estrogen Receptor (ESR2) (AID 2283788). The gist of the method:
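Read-out: reporter mRNA induction by RT-PCR, HpaI digestion and capillary electrophoresis fluorescence, fitted in positive direction relative to DMSO baseline. Human liver HepG2 cells expressing ERβ-Gal4 fusion, dosed 24 h, medium containing 3 nM 6-alpha-fluorotestosterone.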

Assay [3] concerns the target GAL4 Transcription Factor (Internal Marker), GAL4 (gene 855828) (UniProt P04386). The assay can be described thus: ATG_GAL4_XSP1: Attagene TRANS-FACTORIAL Multi-Species (XSP1) HepG2 Assay for GAL4 Transcription Factor (Internal Marker) (AID 2283789). A digest of the protocol:
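HepG2 cells transiently transfected with multiplexed GAL4-UAS reporter units were exposed for 24 h with 3 nM 6-alpha-fluorotestosterone present. Reporter mRNA was quantified by RT-PCR, FAM labelling, HpaI digestion and capillary electrophoresis; background-control readout, gain-of-signal versus DMSO.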

Assay [4] is described as follows: ATG_M_06_XSP1: Attagene TRANS-FACTORIAL Multi-Species (XSP1) HepG2 Assay for M06 Transcription Factor (Internal Marker) (AID 2283790). A digest of the protocol: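 Transfected HepG2 multi-reporter system treated 24 h in the presence of 3 nM 6-alpha-fluorotestosterone. The M06 internal marker transcript was quantified by RT-PCR with capillary electrophoresis as a background control, and gain of signal was scored versus DMSO.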

Assay [5] is described as follows: ATG_M_61_XSP1: Attagene TRANS-FACTORIAL Multi-Species (XSP1) HepG2 Assay for M61 Transcription Factor (Internal Marker) (AID 2283797). A digest of the protocol: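 HepG2 cells transiently transfected with multiplexed GAL4-driven reporter units, dosed 24 h with 3 nM 6-alpha-fluorotestosterone present. Reporter mRNA quantified by RT-PCR, 6-FAM labelling, HpaI digestion and capillary electrophoresis; internal-marker background control, gain of signal versus DMSO.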

In assay [6] the target is mouse Peroxisome Proliferator-activated Receptor gamma (PPARg), Pparg (gene 19016) (UniProt P37238). Nature of the assay: ATG_mPPARg_XSP1: Attagene TRANS-FACTORIAL Multi-Species (XSP1) HepG2 Assay for mouse Peroxisome Proliferator-activated Receptor gamma (PPARg) (AID 2283802). The gist of the method:
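HepG2 cells transiently transfected with GAL4-UAS reporter units driven by mouse PPARg–GAL4 chimera; 3 nM 6-alpha-fluorotestosterone present. After 24 h dosing, reporter mRNA quantified by RT-PCR, fluorescent labelling and capillary electrophoresis; gain of signal versus DMSO.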

Assay [7] has as its target Nuclear receptor subfamily 1 group I member 2 (Mus musculus) (UniProt O54915). Nature of the assay: ATG_mPXR_XSP1: Attagene TRANS-FACTORIAL Multi-Species (XSP1) HepG2 Assay for mouse Pregnane X Receptor (PXR) (AID 2283803). The gist of the method: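 Transiently transfected HepG2 cells expressing a receptor-Gal4 chimera drive a GAL4-UAS reporter; 3 nM 6-alpha-fluorotestosterone included. Reporter mRNA read 24 h post-dose by RT-PCR and capillary electrophoresis; gain of signal relative to DMSO.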

In assay [8] the target is frog Thyroid hormone Receptor alpha (TRa), thra-a (gene 397942) (UniProt P15204). Nature of the assay: ATG_frTRa_XSP1: Attagene TRANS-FACTORIAL Multi-Species (XSP1) HepG2 Assay for frog Thyroid hormone Receptor alpha (TRa) (AID 2283804). A digest of the protocol: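 HepG2 cells transiently transfected with frog TRa-GAL4 chimeric reporter units, dosed 24 hr with 3 nM 6-alpha-fluorotestosterone present; reporter mRNA quantified by RT-PCR, fluorescent labelling and capillary electrophoresis, gain of signal versus DMSO.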

Assay [9] has as its target human Thyroid hormone Receptor alpha (TRa), THRA (gene 7067) (UniProt P10827). The assay can be described thus: ATG_hTRa_XSP1: Attagene TRANS-FACTORIAL Multi-Species (XSP1) HepG2 Assay for human Thyroid hormone Receptor alpha (TRa) (AID 2283805). A digest of the protocol:
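HepG2 cells transiently transfected with GAL4-UAS reporter units expressing chimeric NR-Gal4 proteins, dosed 24 hours with 3 nM 6-alpha-fluorotestosterone present. Reporter mRNA measured by RT-PCR and capillary electrophoresis; gain of signal fitted versus DMSO.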

In assay [10] the test system is turtle Thyroid Hormone Receptor, alpha (TRa), gene 101949057. Nature of the assay: ATG_trTRa_XSP1: Attagene TRANS-FACTORIAL Multi-Species (XSP1) HepG2 Assay for turtle Thyroid Hormone Receptor, alpha (TRa) (AID 2283806). A digest of the protocol:
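HepG2 cells transiently transfected with GAL4-UAS reporter units and chimeric receptor-Gal4 constructs, with 3 nM 6-alpha-fluorotestosterone present. Reporter mRNA was quantified 24 h after dosing by RT-PCR, 6-FAM labelling and capillary electrophoresis; gain of signal versus DMSO.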

The target of assay [11] is zebrafish Thyroid Hormone Receptor alpha (TRa), thraa (gene 30670) (UniProt Q98867). Nature of the assay: ATG_zfTRa_XSP1: Attagene TRANS-FACTORIAL Multi-Species (XSP1) HepG2 Assay for zebrafish Thyroid Hormone Receptor alpha (TRa) (AID 2283807). A digest of the protocol:
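HepG2 cells transiently transfected with GAL4-UAS reporter units including a zebrafish TRa–Gal4 chimera, dosed 24 h with 3 nM 6-alpha-fluorotestosterone present. Reporter mRNA quantified by RT-PCR and capillary electrophoresis; gain versus DMSO.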

Assay [12] concerns the target human Thyroid hormone Receptor beta (TRb), THRB (gene 7068) (UniProt P10828). Nature of the assay: ATG_hTRb_XSP1: Attagene TRANS-FACTORIAL Multi-Species (XSP1) HepG2 Assay for human Thyroid hormone Receptor beta (TRb) (AID 2283808). The gist of the method: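 HepG2 cells transiently transfected with reporter units driving GAL4-UAS reporters for chimeric NR-Gal4 proteins; 24 h chemical exposure with 3 nM 6-alpha-fluorotestosterone present. Reporter mRNA quantified by RT-PCR and capillary electrophoresis, gain of signal versus DMSO.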

In assay [13] the target is zebrafish Thyroid Hormone Receptor beta (TRb), thrb (gene 30607) (UniProt Q9PVE4). The assay can be described thus: ATG_zfTRb_XSP1: Attagene TRANS-FACTORIAL Multi-Species (XSP1) HepG2 Assay for zebrafish Thyroid Hormone Receptor beta (TRb) (AID 2283809). The gist of the method:
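HepG2 cells transiently transfected with multiplexed GAL4-UAS reporter units expressing chimeric zebrafish TRb–Gal4. Dosed 24 h with 3 nM 6-alpha-fluorotestosterone present; reporter mRNA measured by RT-PCR, HpaI digestion and capillary electrophoresis; gain of signal versus DMSO.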

Assay [14] is described as follows: ATG_XTT_Cytotoxicity_XSP1: Cytotoxicity Assessment in the Attagene TRANS-FACTORIAL Multi-Species (XSP1) HepG2 Assay (AID 2283810). The gist of the method:
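XTT viability readout taken at 24 hours post-dosing in HepG2 liver cells co-treated with 3 nM 6-alpha-fluorotestosterone. Signal loss relative to DMSO controls reflects cytotoxicity.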

Assay [15] can be described thus: ATG_M_06_XSP2: Attagene TRANS-FACTORIAL Multi-Species (XSP2) HepG2 Assay for M06 Transcription Factor (Internal Marker) (AID 2283811).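 Note: hits are increases in signal above the DMSO baseline.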 The gist of the method:
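HepG2 cells transiently transfected with GAL4-UAS multi-reporter constructs, dosed 24 h with 3 nM 6-alpha-fluorotestosterone plus 1.5 nM norgestrel present to stimulate androgen receptor. Reporter mRNA quantified by RT-PCR, 6-FAM labelling, HpaI digestion and capillary electrophoresis; gain-of-signal fitted versus DMSO baseline.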

The test system of assay [16] is turtle Estrogen Receptor (ERa), gene 101933533. Nature of the assay: ATG_trERa_XSP2: Attagene TRANS-FACTORIAL Multi-Species (XSP2) HepG2 Assay for turtle Estrogen Receptor (ERa) (AID 2283812).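 Note: human HepG2 liver cells transiently expressing turtle ERa-Gal4 chimeric receptor; actives raise reporter signal above DMSO so AC50 reflects agonist activity.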 The gist of the method:
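HepG2 cells transiently transfected with GAL4-UAS reporter units expressing turtle ERa-Gal4 chimera. Reporter mRNA measured after 24 h dosing by RT-PCR, fluorescent labelling and capillary electrophoresis; gain of signal fitted versus DMSO.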

Assay [17] deals with Estrogen receptor beta (Homo sapiens) (UniProt Q92731). Nature of the assay: ATG_hERb_XSP2: Attagene TRANS-FACTORIAL Multi-Species (XSP2) HepG2 Assay for human Estrogen Receptor (ERb) (AID 2283813).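 Note: actives raise reporter mRNA above DMSO so AC50 reflects agonist induction.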 A digest of the protocol:
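HepG2 cells transiently transfected with GAL4-UAS reporter units and chimeric human ERb-Gal4, 24 h exposure. Reporter mRNA quantified by RT-PCR with FAM labelling, HpaI digestion and capillary electrophoresis; gain of signal versus DMSO.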

In assay [18] the target is GAL4 Transcription Factor (Internal Marker), GAL4 (gene 855828) (UniProt P04386). The assay can be described thus: ATG_GAL4_XSP2: Attagene TRANS-FACTORIAL Multi-Species (XSP2) HepG2 Assay for GAL4 Transcription Factor (Internal Marker) (AID 2283814).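 Note: GAL4 reporter mRNA background control in MRTU transfected cells not a receptor target.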 The gist of the method: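 HepG2 cells transiently transfected with GAL4-UAS reporter units, stimulated with 3 nM 6-alpha-fluorotestosterone plus 1.5 nM norgestrel, dosed 24 h. Reporter mRNA by RT-PCR/capillary electrophoresis; gain-of-signal fit versus DMSO, background control.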

Assay [19] addresses zebrafish Estrogen Receptor (ER1), esr1 (gene 259252) (UniProt P57717). Nature of the assay: ATG_zfER1_XSP2: Attagene TRANS-FACTORIAL Multi-Species (XSP2) HepG2 Assay for zebrafish Estrogen Receptor (ER1) (AID 2283816). A digest of the protocol:
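HepG2 cells transiently transfected with a GAL4-UAS reporter and a chimeric zebrafish ER1-Gal4 construct, dosed 24 h. Reporter mRNA quantified by RT-PCR, labelling, HpaI digestion and capillary electrophoresis, relative to DMSO.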

The target of assay [20] is chicken Estrogen Receptor (ERa), ESR1 (gene 396099) (UniProt P06212). The assay can be described thus: ATG_chERa_XSP2: Attagene TRANS-FACTORIAL Multi-Species (XSP2) HepG2 Assay for chicken Estrogen Receptor (ERa) (AID 2283817).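 Note: actives raise reporter signal above DMSO so AC50 reflects ER activation.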 A digest of the protocol:
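HepG2 cells transiently transfected with multiplexed GAL4-UAS reporter units expressing chimeric chicken ERa-Gal4; 24 h compound exposure. Reporter mRNA measured by RT-PCR with 6-FAM labelling, HpaI digestion and capillary electrophoresis; gain-of-signal fitted versus DMSO.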

Sequence of chicken Estrogen Receptor (ERa), ESR1 (gene 396099) (P06212 whole entry, looked up, the tested form may be a part): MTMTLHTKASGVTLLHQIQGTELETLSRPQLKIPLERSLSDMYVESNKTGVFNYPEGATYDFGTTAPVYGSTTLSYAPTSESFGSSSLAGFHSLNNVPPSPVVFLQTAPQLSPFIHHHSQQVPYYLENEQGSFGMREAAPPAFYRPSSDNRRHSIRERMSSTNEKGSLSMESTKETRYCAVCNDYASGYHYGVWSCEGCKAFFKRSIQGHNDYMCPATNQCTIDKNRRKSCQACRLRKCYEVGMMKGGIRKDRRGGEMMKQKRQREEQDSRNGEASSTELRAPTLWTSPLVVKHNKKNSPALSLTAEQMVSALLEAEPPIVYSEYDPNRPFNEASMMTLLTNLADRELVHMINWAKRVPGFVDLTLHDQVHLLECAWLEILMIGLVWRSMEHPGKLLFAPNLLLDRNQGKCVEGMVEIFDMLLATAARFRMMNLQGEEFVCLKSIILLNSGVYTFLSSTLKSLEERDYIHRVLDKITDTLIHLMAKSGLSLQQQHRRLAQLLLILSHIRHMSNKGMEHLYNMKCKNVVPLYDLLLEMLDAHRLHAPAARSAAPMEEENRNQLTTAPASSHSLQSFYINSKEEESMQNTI
Sequence of Estrogen receptor beta (Homo sapiens) (Q92731 whole entry, looked up, the tested form may be a part): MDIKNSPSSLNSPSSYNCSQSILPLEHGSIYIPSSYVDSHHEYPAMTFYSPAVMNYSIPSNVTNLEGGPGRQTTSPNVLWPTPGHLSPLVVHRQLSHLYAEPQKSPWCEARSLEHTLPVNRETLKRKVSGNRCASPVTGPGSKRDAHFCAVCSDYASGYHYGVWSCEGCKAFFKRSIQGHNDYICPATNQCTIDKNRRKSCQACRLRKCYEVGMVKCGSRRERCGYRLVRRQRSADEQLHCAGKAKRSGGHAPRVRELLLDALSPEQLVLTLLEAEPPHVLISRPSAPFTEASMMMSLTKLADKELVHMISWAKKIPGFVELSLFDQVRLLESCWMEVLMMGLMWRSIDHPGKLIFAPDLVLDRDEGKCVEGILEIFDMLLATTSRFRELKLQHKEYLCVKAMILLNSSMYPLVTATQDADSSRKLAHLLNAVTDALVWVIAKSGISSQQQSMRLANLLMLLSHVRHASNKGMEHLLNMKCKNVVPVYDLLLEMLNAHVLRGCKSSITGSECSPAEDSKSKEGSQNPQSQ
Sequence of GAL4 Transcription Factor (Internal Marker), GAL4 (gene 855828) (P04386 whole entry, looked up, the tested form may be a part): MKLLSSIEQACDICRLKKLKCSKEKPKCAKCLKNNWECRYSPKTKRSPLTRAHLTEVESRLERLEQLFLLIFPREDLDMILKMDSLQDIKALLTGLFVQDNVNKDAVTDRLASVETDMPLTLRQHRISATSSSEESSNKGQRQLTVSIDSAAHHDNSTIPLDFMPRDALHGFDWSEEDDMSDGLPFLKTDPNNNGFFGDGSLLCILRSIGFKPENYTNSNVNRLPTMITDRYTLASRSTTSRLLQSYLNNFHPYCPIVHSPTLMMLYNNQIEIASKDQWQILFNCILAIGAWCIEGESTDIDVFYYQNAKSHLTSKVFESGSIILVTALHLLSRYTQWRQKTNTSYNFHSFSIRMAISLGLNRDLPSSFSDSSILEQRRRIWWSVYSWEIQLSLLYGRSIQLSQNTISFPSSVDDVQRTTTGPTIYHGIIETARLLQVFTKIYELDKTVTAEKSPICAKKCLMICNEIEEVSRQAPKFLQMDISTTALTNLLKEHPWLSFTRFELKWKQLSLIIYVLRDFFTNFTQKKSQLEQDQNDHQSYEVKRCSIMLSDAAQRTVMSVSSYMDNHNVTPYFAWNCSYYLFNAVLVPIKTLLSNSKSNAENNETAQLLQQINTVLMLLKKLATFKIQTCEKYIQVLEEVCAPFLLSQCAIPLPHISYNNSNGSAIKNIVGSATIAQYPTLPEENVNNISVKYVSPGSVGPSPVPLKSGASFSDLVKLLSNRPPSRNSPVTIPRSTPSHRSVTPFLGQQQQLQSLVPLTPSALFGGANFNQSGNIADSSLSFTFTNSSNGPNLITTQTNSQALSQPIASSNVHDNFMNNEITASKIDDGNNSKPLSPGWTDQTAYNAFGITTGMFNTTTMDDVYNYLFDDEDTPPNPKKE
Sequence of zebrafish Estrogen Receptor (ER1), esr1 (gene 259252) (P57717 whole entry, looked up, the tested form may be a part): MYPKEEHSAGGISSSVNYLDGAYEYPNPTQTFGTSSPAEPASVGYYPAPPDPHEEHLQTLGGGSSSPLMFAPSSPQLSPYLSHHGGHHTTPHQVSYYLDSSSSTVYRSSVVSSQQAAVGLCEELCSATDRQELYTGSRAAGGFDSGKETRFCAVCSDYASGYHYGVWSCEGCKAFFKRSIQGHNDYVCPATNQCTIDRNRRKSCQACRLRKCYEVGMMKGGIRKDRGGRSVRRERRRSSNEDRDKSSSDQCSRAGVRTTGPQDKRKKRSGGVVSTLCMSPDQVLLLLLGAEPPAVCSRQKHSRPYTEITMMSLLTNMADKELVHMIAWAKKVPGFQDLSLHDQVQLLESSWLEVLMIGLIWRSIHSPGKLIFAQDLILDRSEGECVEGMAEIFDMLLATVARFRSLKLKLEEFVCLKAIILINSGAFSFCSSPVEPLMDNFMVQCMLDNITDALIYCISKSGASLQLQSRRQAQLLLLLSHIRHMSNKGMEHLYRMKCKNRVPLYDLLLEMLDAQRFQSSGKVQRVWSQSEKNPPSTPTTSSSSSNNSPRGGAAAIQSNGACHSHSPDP
Sequence of AR (gene 367) (P10275 whole entry, looked up): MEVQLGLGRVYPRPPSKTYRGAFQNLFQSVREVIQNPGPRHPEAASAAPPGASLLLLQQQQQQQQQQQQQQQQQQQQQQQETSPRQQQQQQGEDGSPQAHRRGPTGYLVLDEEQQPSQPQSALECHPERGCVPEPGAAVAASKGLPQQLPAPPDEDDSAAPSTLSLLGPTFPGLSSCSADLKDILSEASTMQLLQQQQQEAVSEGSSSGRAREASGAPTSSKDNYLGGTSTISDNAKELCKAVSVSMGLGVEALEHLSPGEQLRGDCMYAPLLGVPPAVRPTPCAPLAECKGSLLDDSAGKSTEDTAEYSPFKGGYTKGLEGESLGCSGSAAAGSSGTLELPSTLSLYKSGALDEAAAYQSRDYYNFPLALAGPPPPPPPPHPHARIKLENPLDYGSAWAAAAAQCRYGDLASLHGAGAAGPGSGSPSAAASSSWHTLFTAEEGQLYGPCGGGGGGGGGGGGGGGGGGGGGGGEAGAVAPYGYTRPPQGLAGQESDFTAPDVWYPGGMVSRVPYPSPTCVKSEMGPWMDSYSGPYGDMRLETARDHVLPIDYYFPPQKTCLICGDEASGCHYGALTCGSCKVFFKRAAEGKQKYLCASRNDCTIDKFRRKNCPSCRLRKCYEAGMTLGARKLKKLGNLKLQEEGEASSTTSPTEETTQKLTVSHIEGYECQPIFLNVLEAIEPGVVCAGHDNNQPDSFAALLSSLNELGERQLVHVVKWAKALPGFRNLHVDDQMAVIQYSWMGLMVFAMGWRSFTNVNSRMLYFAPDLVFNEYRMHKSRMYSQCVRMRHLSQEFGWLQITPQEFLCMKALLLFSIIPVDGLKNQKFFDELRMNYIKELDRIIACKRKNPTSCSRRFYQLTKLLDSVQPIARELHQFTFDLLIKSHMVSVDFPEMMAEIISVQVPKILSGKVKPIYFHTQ
Sequence of human Thyroid hormone Receptor alpha (TRa), THRA (gene 7067) (P10827 whole entry, looked up, the tested form may be a part): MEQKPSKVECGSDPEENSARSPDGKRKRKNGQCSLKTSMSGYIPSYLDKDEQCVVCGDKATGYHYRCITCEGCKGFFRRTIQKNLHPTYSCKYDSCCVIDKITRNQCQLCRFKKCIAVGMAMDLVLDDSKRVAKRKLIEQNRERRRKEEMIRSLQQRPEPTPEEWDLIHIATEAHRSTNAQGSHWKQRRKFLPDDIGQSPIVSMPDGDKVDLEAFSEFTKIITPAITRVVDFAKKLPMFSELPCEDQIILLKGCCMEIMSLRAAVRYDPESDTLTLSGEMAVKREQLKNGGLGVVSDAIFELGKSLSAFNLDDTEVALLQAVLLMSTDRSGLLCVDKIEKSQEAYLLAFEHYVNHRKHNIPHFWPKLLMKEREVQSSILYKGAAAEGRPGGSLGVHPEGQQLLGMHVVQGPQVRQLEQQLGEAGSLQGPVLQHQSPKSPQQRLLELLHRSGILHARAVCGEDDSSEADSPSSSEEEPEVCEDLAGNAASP
Sequence of frog Thyroid hormone Receptor alpha (TRa), thra-a (gene 397942) (P15204 whole entry, looked up, the tested form may be a part): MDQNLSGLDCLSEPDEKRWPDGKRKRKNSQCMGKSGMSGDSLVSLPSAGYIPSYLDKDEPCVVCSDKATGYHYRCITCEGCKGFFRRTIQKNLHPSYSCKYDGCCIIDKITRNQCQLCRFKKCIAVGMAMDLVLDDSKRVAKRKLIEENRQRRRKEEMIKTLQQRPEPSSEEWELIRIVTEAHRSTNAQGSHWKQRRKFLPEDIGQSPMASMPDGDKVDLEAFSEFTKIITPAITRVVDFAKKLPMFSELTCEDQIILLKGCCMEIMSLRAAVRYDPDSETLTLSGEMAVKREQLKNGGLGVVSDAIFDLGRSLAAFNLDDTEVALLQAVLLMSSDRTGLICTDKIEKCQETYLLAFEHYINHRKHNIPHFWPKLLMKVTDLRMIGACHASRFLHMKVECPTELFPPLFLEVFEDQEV
Sequence of zebrafish Thyroid Hormone Receptor alpha (TRa), thraa (gene 30670) (Q98867 whole entry, looked up, the tested form may be a part): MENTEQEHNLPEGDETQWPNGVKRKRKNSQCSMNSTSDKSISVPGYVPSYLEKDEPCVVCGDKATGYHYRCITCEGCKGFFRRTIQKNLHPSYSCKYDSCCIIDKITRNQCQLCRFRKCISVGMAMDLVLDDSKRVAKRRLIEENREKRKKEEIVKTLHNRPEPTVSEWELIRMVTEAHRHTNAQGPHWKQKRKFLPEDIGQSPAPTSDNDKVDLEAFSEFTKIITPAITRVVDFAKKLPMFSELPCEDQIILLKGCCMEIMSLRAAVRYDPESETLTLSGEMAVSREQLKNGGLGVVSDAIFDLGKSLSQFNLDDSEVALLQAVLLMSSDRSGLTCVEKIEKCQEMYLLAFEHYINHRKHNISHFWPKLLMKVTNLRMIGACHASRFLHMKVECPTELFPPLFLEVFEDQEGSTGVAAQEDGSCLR

Turning to `CC(C)(C)c1ccc(-c2ccc(C(C)(C)C)cc2)cc1`, in [1], the compound was classed as inactive.
For `CC(C)c1ccc2cc(C(C)C)ccc2c1`, in assay [1], the result was inactive.
`O=C(c1ccc(O)cc1)c1ccc(O)cc1O`: the AC50 was 0.531 µM (active) in [2]; 3.24 µM (active) in assay [16]; 1.6 µM (active) in assay [17]; 4.75 µM (active) in [19]; 3.03 µM (active) in assay [20]. The compound was classed as inactive in [3], in assay [4], in [5], in assay [6], in assay [7] and in assay [8]. The result in [9], in assay [10], in assay [11], in assay [12], in [13] and in assay [14] was inactive. Also, the call in assay [15] and in assay [18] was inactive.
`Oc1ccc(Cl)cc1Cc1cc(Cl)ccc1O`: in assay [1], the AC50 was 10.2 µM (active).
Take `CCCc1ccc(OC)cc1`: the compound was classed as inactive in assay [1].
The same measure, in the same setting: for `CC(C)=CCC[C@H](C)CCO` the value was “inactive”.
Consider `CCCCC/C=C\CCC=O`, for which the outcome in assay [1] was inactive.
Take `COC(=O)c1c(C)cc(O)c(C)c1O`: the compound was called inactive in assay [15], in [18] and in assay [19]. In addition, the AC50 in assay [16] was 8.55 µM (active) and 31.2 µM (active); in assay [17], 8.13 µM (active) and 12.3 µM (active); in [19], 27.5 µM (active); in assay [20], 19.8 µM (active) and 28.8 µM (active).
Regarding `O=c1cc(-c2ccccc2)oc2ccccc12`, in assay [1], the AC50 was 0.0284 µM (active).
